In PubChem BioAssay (Tox21):
Inconclusive results are not listed. Calls of active or inactive are those of the source. Unless noted, calls come from the whole dose curve; as a rule, active = well fitted curve in the direction sought with a large enough effect in the repeat runs; inconclusive = weak or mixed curves; inactive = no such curve, though single readings can be large; an effect the other way counts as inactive or inconclusive.

Columns and labels:
[1] = qHTS assay for small molecules that induce genotoxicity in human embryonic kidney cells expressing luciferase-tagged ATAD5 (AID 651632); note: nearly all actives have a fitted effect of over 15% in size
How it was run: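 HEK293T cells carrying a luciferase reporter tagged to ATAD5 were exposed to compound or DMSO vehicle for 16 hr at 37C, 5% CO2. Amplite was added, and after 30 min at room temperature luciferase activity was read as a marker of ATAD5 induction.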

[2] = qHTS assay for small molecule agonists of the p53 signaling pathway - cell viability (AID 651633; calls by dose curve; note: nearly all actives have a fitted effect of over 30% in size; note: potency is the fitted concentration of half-maximal effect)
How it was run: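 p53RE-bla cells were treated with compound for 16 hours at 37 C. Cytotoxicity was then measured as CellTiter-Glo luminescence after 30 min at room temperature.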

[3] = qHTS assay for small molecules that induce genotoxicity in human embryonic kidney cells expressing luciferase-tagged ATAD5 - cell viability (AID 651634; calls by dose curve; note: nearly all actives have a fitted effect of over 25% in size; note: potency is the fitted concentration of half-maximal effect)
How it was run: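 HEK293T cells expressing luciferase-tagged ATAD5 were exposed to compound or DMSO for 15.5 hr at 37C, 5% CO2. Viability was then read as live-cell protease activity by CellTiter-Fluor fluorescence after 30 min at 37C.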

[4] = qHTS assay for small molecule disruptors of the mitochondrial membrane potential - cell viability (AID 720634; calls by dose curve; note: nearly all actives have a fitted effect of over 20% in size; note: potency is the fitted concentration of half-maximal effect)
How it was run: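 HepG2 cells seeded overnight at 37 C, then exposed to compound or DMSO for 1 hr at 37 C, 5% CO2. m-MPI dye added, then CellTiter-Glo for 30 min at room temperature; viability read as ATP luminescence.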

[5] = qHTS assay for small molecule disruptors of the mitochondrial membrane potential (AID 720635); note: potency is the fitted concentration of half-maximal effect
How it was run: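 HepG2 cells exposed to compound 1 hr at 37C, then Mito-MPS dye 30 min. Ratio read of aggregate (540/590 nm) versus monomer (490/535 nm) fluorescence.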

[6] = qHTS assay to test for compound auto fluorescence at 590 nm (red) in HepG2 cells (AID 720674)
How it was run: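 Seeding: 2,000 HepG2 cells/well, MEM/10% FBS, overnight 37 C. Dosing: compound vs DMSO. Incubation: 1 hr, 37 C, 5% CO2. Read: fluorescence 540 ex/590 em, Rose Bengal sodium as red reference.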

[7] = qHTS assay to test for compound auto fluorescence at 535 nm (green) in HepG2 cells (AID 720675)
[8] = qHTS assay to test for compound auto fluorescence at 460 nm (blue) in HEK293 cells (AID 720678)
How it was run: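 HEK293 cells (2,000 per well, medium with 10% dialyzed FBS) attached for 4-5 hr at 37C, then received compound and stood overnight at 37C, 5% CO2. Blue fluorescence was read at Ex/Em 405/460 nm and expressed relative to triamterene.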

[9] = qHTS assay to test for compound auto fluorescence at 535 nm (green) in HEK293 cells (AID 720680)
[10] = qHTS assay to test for compound auto fluorescence at 460 nm (blue) in HEK293 cell free culture (AID 720681)
How it was run: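 Compounds were added to cell-free DMEM with 10% FBS and fluorescence read directly. The blue channel used 405 nm excitation and 460 nm emission, with triamterene as the reference fluorophore.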

[11] = qHTS assay to test for compound auto fluorescence at 535 nm (green) in HEK293 cell free culture (AID 720682)
How it was run: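 DMEM + 10% FBS, cell-free; cpd or DMSO pinned in; Ex485/Em535 read; output as fluorescein-equivalent signal.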

[12] = qHTS assay to test for compound auto fluorescence at 590 nm (red) in HEK293 cell free culture (AID 720683)
How it was run: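 Cell-free wells of DMEM with 10% FBS received compound, and intrinsic fluorescence was read at excitation/emission 540/590 nm. Values expressed as equivalence to Rose Bengal sodium.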

[13] = qHTS assay to test for compound auto fluorescence at 590 nm (red) in HepG2 cell free culture (AID 720684)
How it was run: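 Compound was pinned into wells holding MEM with 10% FBS and no cells, and red fluorescence was read at Ex/Em 540/590 nm. Signal is expressed as auto fluorescence equivalency relative to Rose Bengal sodium.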

[14] = qHTS assay to test for compound auto fluorescence at 460 nm (blue) in HepG2 cell free culture (AID 720685)
How it was run: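 Compound (23 nL) or DMSO pinned into cell-free MEM with 10% FBS; blue fluorescence read at 405/460 nm excitation/emission, expressed as auto-fluorescence equivalency to triamterene.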

[15] = qHTS assay to test for compound auto fluorescence at 535 nm (green) in HepG2 cell free culture (AID 720686)
[16] = qHTS assay to test for compound auto fluorescence at 460 nm (blue) in HepG2 cells (AID 720687)
How it was run: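 HepG2 cells in MEM with 10% FBS, attached overnight at 37 C, were exposed to compound or DMSO for 1 hr at 37 C, 5% CO2. Blue fluorescence was read at 405/460 nm, with triamterene as reference fluorophore.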

[17] = target: Glucocorticoid receptor (Homo sapiens) (UniProt P04150); test: qHTS assay to identify small molecule agonists of the glucocorticoid receptor (GR) signaling pathway (AID 720691; active = well fitted activation curve with a large enough effect in the signal ratio in the repeat runs, not every such curve was filed as active; the % refers to the signal ratio); conditions: GR-bla HeLa, beta-lactamase reporter ratio, 18 h; activation: at 62.4 µM (top of the series)
Sequence of Glucocorticoid receptor (Homo sapiens) (P04150 whole entry, looked up): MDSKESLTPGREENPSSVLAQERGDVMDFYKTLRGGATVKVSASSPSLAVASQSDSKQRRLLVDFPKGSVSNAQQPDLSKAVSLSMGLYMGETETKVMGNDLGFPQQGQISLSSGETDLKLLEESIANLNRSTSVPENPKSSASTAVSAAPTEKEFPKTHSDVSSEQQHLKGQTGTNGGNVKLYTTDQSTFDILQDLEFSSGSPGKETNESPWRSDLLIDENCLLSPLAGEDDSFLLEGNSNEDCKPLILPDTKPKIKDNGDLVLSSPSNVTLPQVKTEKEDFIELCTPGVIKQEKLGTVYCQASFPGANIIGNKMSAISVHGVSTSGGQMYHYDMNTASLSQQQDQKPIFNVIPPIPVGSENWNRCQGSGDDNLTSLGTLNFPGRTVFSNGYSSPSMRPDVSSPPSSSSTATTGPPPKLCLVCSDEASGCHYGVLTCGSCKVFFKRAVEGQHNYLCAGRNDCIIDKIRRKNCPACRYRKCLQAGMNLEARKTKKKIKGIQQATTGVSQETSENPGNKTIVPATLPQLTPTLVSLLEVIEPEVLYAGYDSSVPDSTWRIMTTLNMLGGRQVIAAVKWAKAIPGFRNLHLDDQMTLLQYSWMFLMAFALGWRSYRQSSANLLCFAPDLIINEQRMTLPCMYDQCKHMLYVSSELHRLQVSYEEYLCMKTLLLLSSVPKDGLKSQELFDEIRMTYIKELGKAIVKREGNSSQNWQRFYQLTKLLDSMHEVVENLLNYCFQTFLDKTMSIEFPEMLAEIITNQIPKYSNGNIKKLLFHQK
How it was run: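 GR-bla HeLa cells (beta-lactamase reporter under glucocorticoid response element) were plated 4 h at 37 C/5% CO2, given compounds in DMSO, and incubated 18 h at 37 C. LiveBLAzer B/G FRET substrate was added for 2 h at room temperature, then fluorescence intensity read.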

[18] = target: Glucocorticoid receptor (Homo sapiens) (UniProt P04150); test: qHTS assay to identify small molecule antagonists of the glucocorticoid receptor (GR) signaling pathway (AID 720692; active = well fitted inhibition curve with a large enough effect in the signal ratio in the repeat runs, not every such curve was filed as active; the % refers to the signal ratio)
How it was run: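 GR-bla HeLa cells (beta-lactamase reporter under glucocorticoid response element) were pre-plated 4 h at 37 C, treated with compounds plus 5 nM dexamethasone (final) for 18 h, then read by LiveBLAzer B/G FRET fluorescence after 2 h.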

[19] = qHTS assay to test for compound auto fluorescence at 590 nm (red) in HEK293 cells (AID 720679)
How it was run: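 HEK293 cells (2,000/well, medium with 10% dialyzed FBS) attached for 4-5 hr at 37C, received 23 nL compound and were incubated overnight at 37C, 5% CO2. Red fluorescence was then read at 540/590nm Ex/Em, referenced to Rose Bengal sodium.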

Measured: Potency

CN1CCN2c3ncccc3Cc3ccccc3C2C1 (stereo not drawn)
not listed: [19]
inactive: all other assays above

C=C[C@]1(C)C[C@@H](OC(=O)CSCCN(CC)CC)[C@]2(C)[C@H](C)CC[C@]3(CCC(=O)[C@H]32)[C@@H](C)[C@@H]1O
not listed: [14] | [17]
inactive: all other assays above

O=C(O)C1=C(CSc2nnnn2CS(=O)(=O)O)CS[C@@H]2[C@H](NC(=O)[C@H](O)c3ccccc3)C(=O)N12
not listed: [12] | [18]
inactive: all other assays above

CCNC(=O)[C@@H]1CCCN1C(=O)[C@H](CCCN=C(N)N)NC(=O)[C@H](CC(C)C)NC(=O)[C@@H](Cc1c[nH]c2ccccc12)NC(=O)[C@H](Cc1ccc(O)cc1)NC(=O)[C@H](CO)NC(=O)[C@H](Cc1c[nH]c2ccccc12)NC(=O)[C@H](Cc1cnc[nH]1)NC(=O)[C@@H]1CCC(=O)N1
active: [2] 8.41 µM | [3] 8.41 µM | [4] 29.8 µM | [5] 27.8 µM
not listed: [17] | [18] | [19]
inactive: all other assays above

CC(C)CCCC(C)NC(C)C (stereo not drawn)
not listed: [13] | [17] | [18]
inactive: all other assays above

CC1CS(=O)(=O)CCN1/N=C/c1ccc([N+](=O)[O-])o1 (stereo not drawn)
inactive: all assays above
